Screening data deposited in PubChem by National Center for Advancing Translational Sciences (NCATS).
Shown are actives, neighbours in structure and some others; about 3.6% of the full set was active somewhere.
D1 PAM: Potentiators of Human D1 Dopamine Receptor: qHTS. 360,000 compounds, 0.036% hits. potentiation, % at 10 µM. D(1A) dopamine receptor (Homo sapiens), P21728. HEK293 TREx D1 cells, calcium flux, dopamine EC20 potentiation; in the data active means potentiation above about 30%; further: 0% is about no effect
TRHR enhancer: qHTS for Small Molecule Agonists and Allosteric Enhancers of Human TRH Receptor: Primary Screen for Enhancers; Thyrotropin-releasing hormone receptor (Homo sapiens), P34981; TRHR cells, fluo-8 calcium fluorescence, EC20 TRH enhancement; 360,000 compounds, 0.66% hits; enhancement, % at 2 µM; in the data active means enhancement above about 30%; further: 0% is about no effect
Target sequence (P34981 whole entry, looked up): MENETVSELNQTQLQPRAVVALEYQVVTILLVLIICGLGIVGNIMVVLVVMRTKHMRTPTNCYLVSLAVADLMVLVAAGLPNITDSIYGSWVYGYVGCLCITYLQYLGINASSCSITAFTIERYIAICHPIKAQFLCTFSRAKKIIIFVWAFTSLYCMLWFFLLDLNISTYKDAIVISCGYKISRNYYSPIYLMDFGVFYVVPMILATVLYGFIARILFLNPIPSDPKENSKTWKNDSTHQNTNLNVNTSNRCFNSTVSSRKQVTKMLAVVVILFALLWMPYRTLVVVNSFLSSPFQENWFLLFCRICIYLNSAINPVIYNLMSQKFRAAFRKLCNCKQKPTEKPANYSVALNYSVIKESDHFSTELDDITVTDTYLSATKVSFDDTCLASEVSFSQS
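Enhancer read-out: after compound pinning and an initial kinetic agonist-mode read, an EC20 of TRH (10 nM final) was injected and fluo-8 calcium signal (Ex 480/Em 530) followed at 1 s/cycle for 100 cycles in TRHR-expressing cells.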
D1 ag: Allosteric Agonists of the Human D1 Dopamine Receptor: qHTS; 360,000 compounds, 1% hits; HEK293 T-REx D1 cells, calcium flux, agonist mode; D(1A) dopamine receptor (Homo sapiens), P21728; activation, % at 2 µM; further: 0% is about no effect
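Tetracycline-induced HEK293 TREx D1 cells, force-coupled to calcium signalling, were dye-loaded with a no-wash calcium kit. Compound was pin-added after a 10 s baseline. Fluorescence was read kinetically at 1 cycle/s for 180 s, with calcium rises flagged as agonism.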
D1 antagonist: Antagonist of Human D 1 Dopamine Receptor: qHTS; D(1A) dopamine receptor (Homo sapiens), P21728; HEK293 TREx D1 cells, calcium flux, dopamine EC80; stronger effect = lower value; activity change, negative = inhibition, % at 10 µM; 360,000 compounds, 3.2% hits; in the data active means activity change below about -30%; further: on the % scale 0 is the no-effect control and ±100 the full control effect
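Tetracycline-induced HEK293 Trex D1 cells, force-coupled to calcium, dye-loaded; compounds added and read 180 s, then EC80 dopamine added and calcium flux tracked kinetically another 180 s.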
TRHR agonist: qHTS for Small Molecule Agonists and Allosteric Enhancers of Human TRH Receptor: Primary Screen for Agonists; Thyrotropin-releasing hormone receptor (Homo sapiens), P34981; TRHR cells, calcium flux fluo-8, FDSS agonist mode; activation, % at 2 µM; 360,000 compounds, 0.18% hits; further: 0% is about no effect
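TRHR-expressing cells, plated overnight in medium with 10% serum, were loaded with fluo-8 calcium dye at room temperature. After a 10 s baseline, library compound was pin-added and calcium release was recorded kinetically (ex 480/em 530) as agonist response.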
LDHA block: qHTS assay for inhibitors of human lactate dehydrogenase. L-lactate dehydrogenase A chain (Homo sapiens), P00338. purified LDHA, NADH/diaphorase-resazurin fluorescence; stronger effect = lower value. activity change, % (values are at about 110 or 230 µM). 480,000 compounds, 0.15% hits; in the data active means activity change below about -30%; inconclusive means mostly about -25% to -30%;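 further: plate controls were DMSO wells for no effect and wells without enzyme for full effect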
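Human LDH5 (2 nM) was incubated with 0.06 mM NADH and 0.2 mM pyruvate for 5 min at room temperature in Tris pH 7.4. Remaining NADH was coupled through diaphorase/resazurin, and resorufin fluorescence was read at 0 and 20 min.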
Starred values were filed as active, the others as inactive; ? = inconclusive; nt = no result shown; ! = not confirmed by another sample. Unless noted, no stated cut-off is given here; in the data, active means activation above about 30%; inactive means the rest.

SMILES	D1 PAM	TRHR enhancer	D1 ag	D1 antagonist	TRHR agonist	LDHA block
Cc1csc(N/N=C/c2ccc([N+](=O)[O-])cc2)n1	-1	-2	7	-35*	2	-1
CN(C)c1ccc(/C=C/C(=O)c2ccccc2O)cc1	-1	-6	35*	-25	13	0
Cc1ccc(Cl)cc1S(=O)(=O)N(C)Cc1nc2ccccc2[nH]1	nt	nt	nt	nt	nt	-11
O=C(Nc1nc2c(s1)CN(Cc1ccccc1)CC2)C1CCC1	-1	-2	5	-19	0	-4
Cc1nn(C)c(C)c1S(=O)(=O)N1CCCC(C(=O)N2CCN(c3ccc(Cl)cc3)CC2)C1 (stereo not drawn)	2	8	0	-7	0	-5
Cc1cc(-c2cccs2)c2c(N)c(C(=O)c3ccc4c(c3)OCO4)sc2n1	7	-7	61*	14	18	-1
COc1ccc2c(CCNC(=O)c3ccccc3C)c[nH]c2c1	nt	nt	nt	nt	nt	5
CCN(Cc1ccccc1)C(=O)/C=C/c1ccc(-c2ccccc2)s1	nt	nt	nt	nt	nt	12
Cc1ccc(CN(C)C(=O)c2cc(Br)ccc2O)c(C)c1	nt	nt	nt	nt	nt	10
CCn1nnc2cc(C(=O)OCc3cc(=O)oc4cc(O)ccc34)ccc21	nt	nt	nt	nt	nt	3
c1ccc(-n2ncc3c(NCCN4CCOCC4)ncnc32)cc1	7	33*	1	-1	0	1
O=C(CCc1ncc(-c2ccc(F)cc2F)o1)N1CCN(c2ccccc2)CC1	nt	nt	nt	nt	nt	7
O=C1NC2(NN1c1ccccc1)C1CC3CC(C1)CC2C3 (stereo not drawn)	6	-1	43*	5	5	0
COc1ccc(Cl)cc1NC(=O)CCCn1c(C)c2cnn(-c3ccccc3)c(=O)c2c1C	-5	2	1	-79*	0	4
O=C(NCCCN1CCN(c2ccc(F)cc2)CC1)c1cnn(-c2ccc(F)cc2)c1-n1cccc1	-2	4	10	1	1	-4
Cc1ccc(C(=O)NCCCN2CCOCC2)cc1S(=O)(=O)N1CCCCC1	-6	0	3	2	0	1
Oc1ccc(C[C@@H]2CNCCN2CC2CCCCC2)cc1	0	2	12	6	1	-13
O=C(NC(CC(=O)N1CCCC(C(F)(F)F)C1)c1ccccc1)c1ccccc1Cl (stereo not drawn)	-6	33*	1	-3	2	-2
CC(C)n1c(=O)n(CCCO)c(=O)c2c3c(sc21)COC(C)(C)C3	nt	nt	nt	nt	nt	-1
CC(C)C(C)NC(=O)CCC(=O)c1ccc2c(c1)CCCC2 (stereo not drawn)	nt	nt	nt	nt	nt	6
CN(C)CCNC(=O)Cn1c(=O)c2cccn2c2ccc(F)cc21	-5	0	37*!	5	1	-2
CCC(C)(C(=O)NC1CCCC1)N(C(=O)c1cnccn1)c1ccccc1 (stereo not drawn)	-5	-1	5	-45*	1	-6
O=C(NC1CCCCC1)c1sc(=S)n2c1[nH]c(=O)c1ccccc12	-6	-4	29	-19	3	-7
c1csc(CNCCCN2CCCCC2)c1	nt	nt	nt	nt	nt	3
N#CN=C(N)c1ccccc1	3	-4	1	-56*!	0	-9
SMILES	D1 PAM	TRHR enhancer	D1 ag	D1 antagonist	TRHR agonist	LDHA block
O=C(Nc1cn[nH]c1)N1CCCCC1Cc1ccccc1 (stereo not drawn)	nt	nt	nt	nt	nt	1
COc1ccc(/C=C(/C(=O)c2ccc(Cl)cc2Cl)n2cncn2)cc1	-4	-5	2	2	2	-16
CC(C)Oc1ccc(-c2noc(Cn3cnc4c(oc5ccccc54)c3=O)n2)cc1	nt	nt	nt	nt	nt	2
N#Cc1ccc(OCCOC(=O)C2CC3CCCC(C2)C3=O)cc1 (stereo not drawn)	nt	nt	nt	nt	nt	3
Cc1cc(C)nc(NC(c2cccs2)c2cc(C)sc2NC(=O)c2ccccc2)n1 (stereo not drawn)	nt	nt	nt	nt	nt	10
Cc1ccc(C(=O)Nc2cccc(-c3nc4ccccc4s3)c2C)c(C)c1	nt	nt	nt	nt	nt	9
CCOCc1c(C(=O)N2CCN(CCOc3ccc(Cl)cc3)CC2)oc2ccccc12	3	-5	6	-13	0	-7
Clc1ccccc1Cn1nnc(-c2cccs2)n1	-8	-1	20	-16	-1	2
Cc1cc(C(C#N)c2ccc(Cl)cc2)c(Cl)cc1N (stereo not drawn)	nt	nt	nt	nt	nt	8
Cc1ccc(C)c(NC(=O)Cn2nc(-c3ccccc3)nc2-c2ccccc2)c1	-1	7	-1	-33*	0	-3
O=C(Nc1cccc(S(=O)(=O)N2CCCC2)c1)C1=COCCO1	nt	nt	nt	nt	nt	-20
CCC(=O)NC1(C(F)(F)F)C(=O)Nc2c1c(=O)n(C)c(=O)n2C (stereo not drawn)	-8	-3	4	-60*	1	-1
CCNc1c(NC(=O)c2cccc(Cl)c2)c(=O)oc2ccccc12	nt	nt	nt	nt	nt	4
O=C(COC(=O)Cc1ccc(S(=O)(=O)N2CCOCC2)s1)NCc1ccccc1	-4	6	4	-48*	0	-1
Cc1cccc(-n2ncc3c(NCCN4CCOCC4)ncnc32)c1	-3	19	1	-3	0	-3
Cc1cc(C)n(-c2nnc(N3CCN(c4ccc(F)cc4)CC3)nn2)n1	1	-1	3	-42*	-1	0
Clc1nc(-c2ccccn2)nc2scc(-c3ccccc3)c12	-6	40*	17	-16	0	4
CCC(C(=O)Nc1cc(F)ccc1F)n1nc(-c2ccccc2)ccc1=O (stereo not drawn)	nt	nt	nt	nt	nt	-1
CCOC(=O)C1CN(S(=O)(=O)c2ccc(C)cc2)c2ccccc2O1 (stereo not drawn)	-6	-1	6	-45*	2	-1
COc1ccc(OC)c(-n2c(-c3ccc(S(C)(=O)=O)cc3)cc(C=O)c2C)c1	-1	11	14	5	0	2
Cc1ccc(O)c(NC(=O)c2cc(-c3ccccc3O)no2)c1	7	-7	15	-31*	0	12
O=C(CCC1CCCC1)N1CCN(S(=O)(=O)c2ccc(Br)cc2)CC1	-8	-8	0	-31*	-1	-5
CCC(=O)Nc1ccc(C(=O)Nc2ccc(Br)cc2F)cc1	-1	40*	3	1	2	0
COc1ccc(CCNC(=O)c2ccc(Cn3c(=O)[nH]c4cc(OC)c(OC)cc4c3=O)cc2)cc1OC	0	-5	1	-35*	0	0
